The record followed here is PubChem BioAssay AID1508600 (Functional Genomics Laboratory (NCATS/FGL), 2020).

About 3,700 (7%) of roughly 53,000 sequences were called active.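 How the source made its calls: active means gene knockdowns whose robust z-score for IL-1 alpha signal is at least 2 or at most -2, so actives lie on both sides; inactive means the rest.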 Shown is part of a subset that was picked to be rich in actives.

The assay can be described thus: Components of the Cytosolic LPS Sensing Pathway: Gene Identification via Genome-wide siRNA Screen.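 Further: robust z of the log signal after scaling to non-targeting control siRNA wells of the plate.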 To be noted: RAW264.7 macrophages, IL-1a HTRF, actives lie on both sides, screened at 100 nM (by protocol), cells primed 5 h with Pam3CSK4 first. The method, boiled down:
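Read-out: IL-1a HTRF on supernatant, divided by plate negative-control median ×100, log-transformed and converted to robust z-score. Cells were RAW264.7 given 100 nM siRNA, Pam3CSK4-primed 5 hours, then LipidA-transfected 24 hour.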
In the case of GGAUCUUAGUAAUAUUGGUTT against Ash2l, the z-score was -0.72 (inactive).

Regarding GCUCAUCUUAUCCUCUAAGTT against Cts7, the z-score was 0.391 (inactive). As for GGCAUCUUAUGGCCUAAAATT against Rnf31, the z-score was -1.08 (inactive). Regarding GCCAUCAUCUUUGUUUAGUTT against Gm4952, the z-score is -0.684 (inactive).

In the case of GGCUCUCAAUGAUCAUCAUTT against Aldob, the z-score is -0.423 (inactive). Consider GCUCUCAGCAAAAACCGAGTT against Kif26b, for which the z-score is 2.98 (active). As for GGUUAAAAUGUUGAUUGCUTT against Ndrg4, the z-score is -0.654 (inactive). As for GGGAAAUGACCUUCAUUGGTT against Rbl2, the figure is 1.05 (inactive).

Consider GAAAUCAGAAGAAAUGAAGTT against Phgr1, for which the z-score was -0.451 (inactive). As to GGAAGAUGAACUUCGUACCTT against Slc4a2, the z-score is -0.438 (inactive). For the sequence GGUUCAUAAUGCCUUCAAGTT against Olfr1449, the z-score was 0.719 (inactive). As for GGAUGAAGUGUGUUUUGGCTT against Sim1, the figure is 0.95 (inactive); as for CCUAGACUUGAACAAACACTT against Lsm12, -2.11 (active). With CCUGGUGCCUUUAUCUACCTT against Ctxn1, the z-score was 0.907 (inactive).

Regarding GGCGAACUGAAGGAUAUGGTT against Anapc5, the z-score was 0.835 (inactive). Then GGAAUUAAAUGAACCCAGATT against Arhgap8, with 2.48 (active); and GGCUCAGCUCAUGAACGACTT against Acvr2b, with -0.00307 (inactive); and GGAUCACAGUCUCUUCGGUTT against Fgf20, with 0.473 (inactive). GGACUACUUUAAGGAUUGGTT against Tfip11: the z-score is -2.97 (active).

For the sequence GCUACUGCCGGAAUUUGGUTT against Tiam1, the z-score was 0.497 (inactive). Regarding GGUACUUCAUCGAUUCAGCTT against Zfp593, the z-score is -0.561 (inactive). Regarding CCUGCCAUAGUUAGUUUUUTT against Khdc1a, the z-score was 7.91 (active). In the case of GCACCUCGGUCAUUUAUAUTT against Mettl14, the z-score is -2.51 (active). Consider GGGAUGUCUGUUGAAAUAATT against Prcc, for which the z-score is -0.422 (inactive).

For GCAUGUGACUCCAUAUAAATT against Cldn15, the z-score was -0.117 (inactive).

As to GUCACUAUUAAGACACUUATT against Nudcd3, the z-score was 0.157 (inactive). Take GGUCUUUCUUCGAGGAGUCTT against Ccdc33: the z-score is -1.03 (inactive). Take GGAGUAGAAGAAGAGGAGUTT against Mrpl50: the z-score is 0.946 (inactive). With GGUGGAUUUUAAGUUUCCUTT against Aurkc, the z-score was 3.43 (active). Take GGAUGAGGAGGAUACAAAGTT against Eif3c: the z-score was 0.228 (inactive).

In the case of CGAUUCCUUUGUAACGAAATT against Aldh5a1, the z-score is 1.04 (inactive). For the sequence GGUUGUGCCAGAGGAGAUUTT against Scrib, the z-score is 0.963 (inactive).

Turning to CCGGAGUUGAAACCUAAAATT against Hmgn5, the z-score is 0.524 (inactive). Take GGCUGUAUGCUCAGACUGATT against Olfr147: the z-score was -1.25 (inactive). As to GGAGCAUUCAAAUUACAUCTT against Ccni, the z-score was 4.62 (active). In the case of CCAAGUUUUUAUGCAGAUATT against Pip5k1b, the z-score is 1.6 (inactive).

In the case of GGCCUUUGAUGACAUGUACTT against Bpifb1, the z-score is -0.378 (inactive). As to GGAAAUAUCUCUGGUAAUATT against Reln, the z-score is -2.17 (active). For the sequence GGUGGAGUUAGAAAACUACTT against BC048679, the z-score was -0.341 (inactive). On to GGAGAAGACCAUAAAGAAGTT against Flywch1, for which the z-score was -0.554 (inactive). Regarding GGACUGUGCAGUUAUUGUCTT against Psma6, the z-score is -2.17 (active).

Turning to GGUGGUUACCAUCUUACUUTT against Trhr, the z-score was 0.532 (inactive). For the sequence GGUAUUGGGUUCCAUUAUATT against Mcmdc2, the z-score is -0.197 (inactive). For GGCAUGUAAUGAAUUCACATT against Pbx3, the z-score is -2.14 (active). With GCCACUAUUGAAGCUUGCCTT against Olfr1209, the z-score is 1.32 (inactive).

As for CUUAGCUACUUCAAGGUCATT against Spink8, the z-score is 0.628 (inactive).

With CCACAAGUUCACUAAGGAGTT against Six3, the z-score is 0.193 (inactive). For the sequence GGAUGUCACUCUUGCAUUGTT against Olfr948, the z-score was 0.75 (inactive). As for GGCUUCGCUCUGGUUUACUTT against Rap1b, the figure is 0.323 (inactive); as for GGAACAGUGCUUGUAUCAGTT against Clasrp, 0.675 (inactive). With CCCGGAAACAACACAUUGCTT against Tyrobp, the z-score was 2.88 (active). Regarding GGAGAAAAAGGGAAAGAAUTT against Dlx4, the z-score is 0.0644 (inactive). For the sequence GGGAGAACAGUGUUCAGAGTT against Bhlha15, the z-score was -0.151 (inactive).

Turning to CCUUUAAAGUAAGCAUGUGTT against Slc27a4, the z-score is 0.112 (inactive).

As to GGUUAAUAAUGCGACAGCATT against Rbfox1, the z-score was 0.00257 (inactive).

Turning to CCCAUCAAUAUCAUAUCCATT against Car7, the z-score is -2.34 (active). On to GGUAAAUCAAAUCACUGCCTT against Slamf1, for which the z-score is 0.316 (inactive). As to GGACAUAUAGCUGAUUUCUTT against Ctdsp2, the z-score was 1.97 (inactive). In the case of CCAAGUAAUUCCUACUACUTT against Olfr1100, the z-score is -0.25 (inactive). On to CCUGAGACUGCAUCUUUUCTT against Slc10a7, for which the z-score is -0.693 (inactive). In the case of CCAUAAUAGAGGCAAUUACTT against Wscd1, the z-score was 0.302 (inactive). For GGAUAGCAGCUGAGUUUUATT against Asb5, the z-score is 2.57 (active). For GCAUUCGUUCGGCACGUGUTT against Bcl2l14, the z-score is -0.0672 (inactive).

As for GGCUGAAAAGAAAAACAGATT against Rgs5, the z-score is -0.378 (inactive). GGAGUAUUCAACAUUUGUATT against Trim11: the z-score is -0.523 (inactive). In the case of GGAAAGAGGAAAUCUUUAGTT against Furin, the z-score was 2.04 (active).

GCUUGUAUGAGAUUACCUATT against Ttc1: the z-score was 1.19 (inactive). Turning to CGUAGACAUGGCCUUUUUUTT against Dipk1c, the z-score is -0.863 (inactive). On to GGAUAACCCUAAGUUUAUGTT against Clu, for which the z-score was 0.753 (inactive).
